Test in all cases: NCI-60 one-dose screen, 48 h (100 = growth as untreated, 0 = no growth, -100 = all killed)
Holding throughout (settings): 10 µM

Test [1] deals with HCT-15 colon.
The test system of test [2] is HT29 colon.
Test [3] has as its system SNB-75 CNS.
In test [4] the test system is SNB-19 CNS.
Test [5] deals with U251 CNS.
The subject of test [6] is PC-3 prostate.
For test [7], the system named is SK-MEL-5 melanoma.
Test [8] concerns UACC-62 melanoma.
For test [9], the system named is LOX IMVI melanoma.
For test [10], the system named is SK-MEL-28 melanoma.

Experimental findings from PubChem BioAssay (NCI) are described below.

This is part of a sample that, as a whole, favours compounds with a hit. Of some 83,000 tested, about 20% had one in any assay.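 Step 1: grow cells in 96-well plates. Step 2: add test compound at a single concentration. Step 3: incubate 48 h. Step 4: record percent growth.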 Unmarked numbers belong to inactive results. Active and inactive are the calls of the source. Rule for the calls: active = growth percent below 10; inactive = the rest.

In the case of `O=S(=O)(NCl)c1ccccc1`, the growth in test [1] was 102%; in test [2] it was 106%; in [3], 84.3%; in [4] it was 104%; in [5], 95.9%; in test [6], 99.1%. Further, the growth in test [7] was 103%; in [8], 106%; in [9], 97.1%; in test [10], 97.1%.
In the case of `O=C(OCC1OC(n2cc(C(F)(F)F)c(=O)[nH]c2=O)CC1OC(=O)c1ccc([N+](=O)[O-])cc1)c1ccc([N+](=O)[O-])cc1` (stereo not given), the growth in test [1] is 87%; in [2], 75.3%; in test [3], 90.8%; in test [4], 94.5%; in [5], 76.1%; in [6], 71.7%. Also, the growth in [7] was 43.2%; in test [8], 30.7%; in [9], 64.2%; in test [10], 86.9%.
`CCC1(C)OC(=O)NC1=O` (stereo not given): the growth in test [1] is 100%; in test [2], 99.9%; in test [3], 100%; in [4], 108%; in [5], 99%; in test [6], 79.3%. Also, the growth was 98.2% in test [7], 103% in [8], 94.3% in test [9] and 108% in test [10].
Take `COc1cc(/C=C2\C(=O)Nc3cc(C)c(O)cc32)cc(OC)c1OC`: the growth in [1] was 33.7%; in test [2], 22.4%; in test [3], 55.1%; in [4] it was 71.6%; in test [5] it was 44.5%; in test [6], 33.5%. Besides, the growth in [7] was 47%; in test [8], 57.9%; in [9] it was 45.7%; in test [10], 73.2%.
As for `Cn1cnc([N+](=O)[O-])c1/C=C1\Oc2ccc(Cl)cc2C1=O`, the growth is 78.4% in test [1]; 78.4% in [2]; 83.6% in [3]; 107% in test [4]; 97.2% in test [5]; 79.3% in test [6]. For the same molecule, the growth in test [7] is 91.8%; in [8] it was 91.1%; in test [9], 73%; in test [10], 105%.
Consider `COc1cc2c3c(cccc3c1)C(=O)N(CCN1CCCC1)C2=O`, for which the growth in [1] was 20.1%; in test [2] it was 0.567% (active); in [3] it was 23.5%; in test [4] it was 31.7%; in test [5] it was 25.9%; in test [6] it was 14.3%. In addition, the growth in test [7] was -33.3% (active); in test [8], -34% (active); in [9], -2.23% (active); in [10], 19.1%.
Regarding `COc1cccc(C(=O)NNc2nc(N3CCOCC3)nc(N3CCN(C(c4ccccc4)c4ccccc4)CC3)n2)c1`, the growth in test [1] was 89.2%; in [2] it was 95%; in test [3], 71.5%; in test [4], 86.3%; in test [5], 85.2%; in [6], 55.1%. Moreover, the growth in test [7] was 53.3%; in [8], 65.8%; in test [9], 83.1%; in test [10], 93.4%.
Take `O=C(CCl)N1c2ccccc2Sc2ccc3ccccc3c21`: the growth in test [1] is -51.3% (active); in test [2], -76.1% (active); in test [3], 3.3% (active); in test [4], 69.7%; in test [5], 0.19% (active); in test [6], -86.6% (active). For the same molecule, the growth is 22.9% in test [7], -0.738% (active) in test [8], -78.3% (active) in test [9] and 19.6% in [10].
For the molecule `CCc1c(C(=O)NCc2c(O)ccc3cccc(O)c23)[nH]c(C)c1C(C)=O`, the growth in test [1] was 14%; in [2] it was 58.2%; in test [3], 56.6%; in test [4] it was 53%; in test [5], 33.4%; in test [6], 27.4%. Besides, the growth in [7] is 1.58% (active); in test [8] it was 15.4%; in [9] it was 16.2%; in test [10], 37.5%.
Consider `NC(=O)C12C(=O)NC(=O)C1(C(=O)O)C21CCCC1` (stereo not given), for which the growth was 107% in test [1]; 110% in test [2]; 84.2% in test [3]; 99.3% in test [4]; 102% in test [5]; 99% in [6]. Besides, the growth in [7] is 106%; in test [8], 101%; in test [9], 102%; in test [10] it was 109%.
`CCOC(=O)c1ccc(N(C=O)CCC(=O)CCl)cc1`: the growth is 17.8% in test [1]; 1.42% (active) in test [2]; 26.5% in test [3]; 59.4% in [4]; 4.55% (active) in [5]; 26% in [6]. The growth in [7] was 2.68% (active); in test [8], 13%; in test [9] it was 3.93% (active); in [10], 34%.
On to `CC(C)(C)CC(C)(C)c1ccc(O)c(Cc2ccc(Cl)cc2Cl)c1`, for which the growth in [1] was -78.7% (active); in test [2], -92.4% (active); in test [3], -77.7% (active); in [4], -82.9% (active); in test [5], -95.3% (active); in [6], -65.2% (active). Further, the growth in test [7] was -95.1% (active); in test [8] it was -87.9% (active); in test [9], -95.4% (active); in [10] it was -84.9% (active).
On to `CCN(CC)CC(O)Cc1ccc(OC)cc1` (stereo not given), for which the growth in test [1] was 108%; in test [2], 103%; in [3] it was 102%; in [4], 109%; in test [5], 108%; in test [6] it was 96.5%. Further, the growth was 100% in test [7], 111% in test [8], 102% in test [9] and 116% in test [10].
For `NC1CCC(Nc2nc(NCc3ccc(-c4ccco4)nc3)c3ncn(C4CCCC4)c3n2)CC1` (stereo not given), the growth in test [1] is 3.49% (active); in test [2], -21.9% (active); in test [3], -46.9% (active); in test [4], 14.2%; in test [5], 5.19% (active); in test [6] it was -1.27% (active). The growth was -6.6% (active) in test [7], -31% (active) in test [8], -26.2% (active) in test [9] and 0.269% (active) in test [10].
